Results reported in PubChem BioAssay (EPA / NIEHS).
Activity calls are given as the source filed them. The calls were made as follows: active = hit-call score of the fitted dose curve at least 0.9, where 1 is the maximum; inactive = score below 0.9.

What was measured:
[1] = APR_HepG2_P-H2AX_72hr: Apredica 72-hour HepG2 Assay for H2AX Phosphorylation (AID 2282916); conditions: imaging, actives raise or lower the signal;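 also: phospho-histone H2A.x immunostain intensity per cell marking DNA damage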
How it was run: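 HepG2; cpd 0.39–200 uM ×10 conc, duplicates; 0.5% DMSO; 72 hr. Fix 3.7% formaldehyde 30 min RT, 0.5% Triton X-100 10 min. Anti-phospho-H2A.x 1:200 + Hoechst 2 ug/mL, 60 min RT; ArrayScan imaging.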

[2] = APR_HepG2_MitoMembPot_72hr: Apredica 72-hour HepG2 Assay for Mitochondrial Membrane Potential (AID 2282917); conditions: imaging, actives raise or lower the signal
How it was run: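 HepG2 cells dosed 72 hr with compound at 0.39–200 uM in duplicate, 0.5% v/v DMSO final. Mitochondria stained with 250 nM MitoTracker Red CMXRos for 30 min before formaldehyde fixation, imaged by high-content fluorescence; bidirectional fit versus DMSO.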

[3] = APR_HepG2_MicrotubuleCSK_72hr: Apredica 72-hour HepG2 Assay for Microtubule CSK Stabilty (AID 2282919); conditions: HepG2 microtubule cytoskeleton, high-content imaging, actives raise or lower the signal
How it was run: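 HepG2 cells were exposed 72 hr to compound at 0.39–200 uM in duplicate (0.5% DMSO final), then fixed and permeabilized. Alpha-tubulin immunofluorescence was imaged by high-content microscopy, with bidirectional fitting against DMSO and taxol as positive control.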

[4] = APR_HepG2_P-H2AX_24hr: Apredica 24-hour HepG2 Assay for H2AX Phosphorylation (AID 2282920); conditions: high-content imaging, actives raise or lower the signal
How it was run: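 HepG2, 24 hr, cpd 0.39–200 uM (10 conc, duplicate), DMSO 0.5% v/v final. Fix 3.7% formaldehyde, Triton X-100 permeabilize, anti-phospho-H2A.x 1:200 + Hoechst 2 ug/mL. Imaged, bidirectional fit vs DMSO.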

[5] = APR_HepG2_StressKinase_72hr: Apredica 72-hour HepG2 Assay for Stress Kinase (AID 2282921); conditions: HepG2 stress kinase (phospho-c-Jun) imaging, actives raise or lower the signal
How it was run: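 Dose 0.39–200 uM (10 pts, duplicate), 0.5% DMSO; 72 h; fix 3.7% formaldehyde 30 min RT; Triton permeabilize; anti-phospho-c-Jun/Cy3 + Hoechst 60 min RT; image 20x; fit gain/loss vs DMSO.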

[6] = APR_HepG2_StressKinase_24hr: Apredica 24-hour HepG2 Assay for Stress Kinase (AID 2282922); conditions: HepG2 stress kinase (phospho-c-Jun) imaging, actives raise or lower the signal
How it was run: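 HepG2 cells exposed 24 h to 0.39–200 uM compound in duplicate (0.5% v/v DMSO final). Cells fixed in 3.7% formaldehyde, permeabilized and immunostained for phospho-c-Jun; read by high-content fluorescence imaging, fitted bidirectionally against DMSO.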

[7] = APR_HepG2_p53Act_72hr: Apredica 72-hour HepG2 Assay for p53 Activation (AID 2282923); conditions: high-content imaging, actives raise or lower the signal;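 also: average cellular p53 protein immunofluorescence intensity in HepG2 cells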
How it was run: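 10-pt conc. 0.39–200 uM, duplicate, 0.5% DMSO; 72 hr exposure; 3.7% formaldehyde fix, 0.5% Triton perm; sheep anti-p53/Cy5 + Hoechst; ArrayScan 20x, 6 images/well; gain/loss fit vs DMSO.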

[8] = APR_HepG2_MitoMass_72hr: Apredica 72-hour HepG2 Assay for Mitochondrial Mass (AID 2282924); conditions: high-content imaging, actives raise or lower the signal;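 also: MitoTracker Red CMXRos stain intensity per cell imaged as mitochondrial mass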
How it was run: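 HepG2 cells dosed 72 hr at 0.39–200 uM (0.5% DMSO), in duplicate. MitoTracker Red CMXRos 250 nM loaded 30 min before formaldehyde fixation; high-content fluorescence imaging, bidirectional fit versus DMSO.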

[9] = APR_HepG2_NuclearSize_72hr: Apredica 72-hour HepG2 Assay for Nuclear Size (AID 2282925); conditions: high-content imaging, actives raise or lower the signal
How it was run: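 HepG2 cells dosed 72 h at 0.39–200 uM (10 concentrations, duplicate) in 0.5% v/v DMSO final. Fixed, Hoechst 33342-stained nuclei imaged; nuclear diameter measured by automated image analysis. Bidirectional fit versus DMSO.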

Compound	outcome [1]	AC50 [2]	outcome [3]	outcome [4]	outcome [5]	outcome [6]	outcome [7]	outcome [8]	outcome [9]	outcome [2]	AC50 [3]	AC50 [1]	AC50 [4]	AC50 [8]
CCOP(=O)(NC(C)C)Oc1ccc(SC)c(C)c1 (centres undefined)	inactive	50.5 µM (active)	inactive	inactive	inactive	inactive	inactive	inactive	inactive					
C#CCC1=C(C)C(OC(=O)C2C(C=C(C)C)C2(C)C)CC1=O (centres undefined)	inactive		inactive	inactive	inactive	inactive	inactive	inactive	inactive	inactive				
CNC(=O)ON=C(C)SC	inactive		inactive	inactive	inactive	inactive	inactive	inactive	inactive	inactive				
CC(COc1ccc(Oc2ccccc2)cc1)Oc1ccccn1 (centres undefined)	inactive			inactive	inactive	inactive	inactive	inactive	inactive	inactive	82.3 µM (active)			
CCOP(=O)(SC(C)CC)N1CCSC1=O (centres undefined)	inactive		inactive	inactive	inactive	inactive		inactive	inactive	inactive				
CNC(=O)Oc1cccc2c1OC(C)(C)O2			inactive		inactive	inactive	inactive		inactive	inactive		97 µM (active)	99.4 µM (active)	56.7 µM (active)
CCCOCC(=Nc1ccc(Cl)cc1C(F)(F)F)n1ccnc1	inactive		inactive	inactive	inactive	inactive	inactive	inactive	inactive	inactive				
CNC(=O)ON=C(SC)C(=O)N(C)C	inactive		inactive	inactive	inactive	inactive	inactive		inactive	inactive				87.8 µM (active)
O=c1ccc(=O)[nH][nH]1	inactive		inactive	inactive	inactive	inactive	inactive	inactive	inactive	inactive				
O=C(O)c1cc(Oc2ccc(C(F)(F)F)cc2Cl)ccc1[N+](=O)[O-]	inactive		inactive	inactive	inactive	inactive		inactive	inactive	inactive				
Nc1nc(N)nc(NC2CC2)n1	inactive		inactive	inactive	inactive	inactive	inactive	inactive	inactive	inactive				
CSc1nnc(C(C)(C)C)c(=O)n1N	inactive		inactive	inactive	inactive	inactive	inactive	inactive	inactive	inactive				
C#CC(C)(C)NC(=O)c1cc(Cl)cc(Cl)c1	inactive		inactive	inactive	inactive	inactive	inactive	inactive	inactive	inactive				
CC(C1CC1)C(O)(Cn1cncn1)c1ccc(Cl)cc1 (centres undefined)	inactive		inactive	inactive	inactive	inactive	inactive	inactive	inactive	inactive				
Cc1ccn2nc(S(=O)(=O)Nc3c(F)cccc3F)nc2n1	inactive		inactive	inactive	inactive	inactive		inactive	inactive	inactive				
Cc1nn(-c2cc(NS(C)(=O)=O)c(Cl)cc2Cl)c(=O)n1C(F)F	inactive		inactive	inactive	inactive	inactive	inactive	inactive	inactive	inactive				

Compound	outcome [1]	AC50 [2]	outcome [3]	outcome [4]	outcome [5]	outcome [6]	outcome [7]	outcome [8]	outcome [9]	outcome [2]	AC50 [3]	AC50 [1]	AC50 [4]	AC50 [8]
CCOP(=S)(OCC)Oc1cc(C)nc(C(C)C)n1	inactive		inactive	inactive	inactive	inactive	inactive	inactive	inactive	inactive				
CCCCOC(=O)c1ccccc1C(=O)O	inactive		inactive	inactive	inactive	inactive	inactive	inactive	inactive	inactive				
CN(C)NC(=O)CCC(=O)O	inactive		inactive	inactive	inactive	inactive	inactive	inactive	inactive	inactive				
CN(C)C(=O)Nc1cccc(C(F)(F)F)c1	inactive		inactive	inactive	inactive	inactive	inactive	inactive	inactive	inactive				
CC(C)=CC1C(C(=O)OCN2C(=O)C3=C(CCCC3)C2=O)C1(C)C (centres undefined)	inactive		inactive		inactive	inactive	inactive	inactive	inactive	inactive			99.3 µM (active)	
CC1(C(=O)Nc2ccc(O)c(Cl)c2Cl)CCCCC1	inactive			inactive	inactive	inactive	inactive	inactive	inactive	inactive	91.7 µM (active)			
CC(Oc1cccc(Cl)c1)C(=O)O (centres undefined)	inactive		inactive	inactive	inactive	inactive	inactive	inactive	inactive	inactive				
CCCCSP(=O)(SCCCC)SCCCC	inactive	157 µM (active)	inactive	inactive	inactive	inactive	inactive	inactive	inactive					
CCCCOC(=O)[C@@H](C)Oc1ccc(Oc2ccc(C#N)cc2F)cc1	inactive		inactive	inactive	inactive	inactive	inactive	inactive	inactive	inactive				
CCC(=NOC/C=C/Cl)C1=C(O)CC(C2CCOCC2)CC1=O (centres undefined)	inactive		inactive	inactive	inactive	inactive	inactive	inactive	inactive	inactive				
Cc1cc(C2CC2)nc(Nc2ccccc2)n1				inactive	inactive	inactive	inactive	inactive	inactive	inactive	56.9 µM (active)	51.8 µM (active)		
S=C1NCCN1	inactive		inactive	inactive	inactive	inactive	inactive	inactive	inactive	inactive				
Nc1c(Cl)cc([N+](=O)[O-])cc1Cl	inactive		inactive	inactive	inactive	inactive		inactive	inactive	inactive				
CCOP(=S)(OCC)SCCSCC	inactive		inactive	inactive	inactive	inactive	inactive	inactive	inactive	inactive				
CCc1cccc(CC)c1N(COC)C(=O)CCl	inactive	31.1 µM (active)	inactive		inactive	inactive		inactive	inactive				70.7 µM (active)	
